# An excerpt weighted towards active compounds, which were near 8% of everything screened.
# KB-3-1 tox: kills parental KB-3-1 adenocarcinoma cells; KB-3-1 viability, CellTiter-Glo ATP luminescence, 72 h; Potency, µM (doses to about 46.1 µM), usual class: cytotoxic; actives 1.4% (n = 400,000); further: on the % scale 0 is the no-effect control and ±100 the full control effect; nearly all actives have a fitted effect of over 60% in size
#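 KB-3-1 parental drug-naive adenocarcinoma cells in DMEM/10% FBS, incubated 72 h at 37 C with pin-transferred compounds across a concentration series. Viability by CellTiter-Glo luminescence; concentration-response curves fitted after normalization.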
# KB-V1 MDR tox: KB-V1 MDR subline cytotoxicity. AID 1347076. actives 3.4% (n = 400,000). KB-V1 MDR cells viability, CellTiter-Glo, 72 h. Potency, µM (highest dose often 46.1 µM), usual class: cytotoxic; further: on the % scale 0 is the no-effect control and ±100 the full control effect; nearly all actives have a fitted effect of over 60% in size
#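 Compound-treated KB-V1 multidrug-resistant cells, 72 h, 37 degrees C; viability by CellTiter-Glo. Fitted qHTS curves give the values.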
# MCF10A rerep: inducers of DNA re-replication in MCF 10A breast cells. MCF 10A DNA re-replication, Hoechst nuclear intensity, 48 h. Potency, µM (top dose mostly 46.1 µM), without a hit: at the highest dose activity, positive = re-replication, most hits filed as activators. actives 2.9% (n = 350,000). AID 624296; further: % of control where 0% means no effect; nearly all actives have a fitted effect of over 50% in size
# HT1080 IDH1KD tx: toxicity to HT-1080 IDH1 knockdown cells (counter line); Potency, µM (highest dose often 46.1 µM), for the others: at the top dose activity, negative = toxicity, actives largely listed as cytotoxic; HT-1080 IDH1 knockdown viability, ATP luminescence, 48 h; actives 2% (n = 360,000);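 further: 0% = DMSO wells and -100% = cell-free medium wells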
#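 Cytotoxicity counter-line: IDH1KD HT-1080, 48 h, CellTiter-Glo. Curves classed by r2, magnitude and activity.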
# HT1080-NT tox: kills 2HG-producing HT-1080-NT fibrosarcoma cells; HT-1080-NT fibrosarcoma viability, CellTiter-Glo ATP luminescence, 48 h; Potency, µM (doses to about 46.1 µM), inactives show at the highest dose activity, negative = less viability, actives largely listed as cytotoxic; actives 1.6% (n = 360,000);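 further: NT is the 2HG producing partner of a matched IDH1 knockdown line; 0% = DMSO-treated cells and -100% = media-only wells without cells; nearly all actives have a fitted effect of over 55% in size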
#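 HT-1080-NT fibrosarcoma cells (2HG-overproducing), 750 cells/well in RPMI with 5% FBS, dosed after 2 h and incubated 48 h at 37C. CellTiter-Glo luminescence normalized to DMSO and no-cell wells; concentration-response curves fitted and classed.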
# SW480 rerep: DNA re-replication induction in SW480 cells. SW480 DNA re-replication, Hoechst DNA content imaging, 48 h. Potency, µM (top dose mostly 46.1 µM), without a hit: top-dose re-replication activation, most hits filed as activators. actives 1.8% (n = 340,000); further: % of control where 0% means no effect; nearly all actives have a fitted effect of over 55% in size
#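 DNA re-replication was detected as more nuclei of elevated Hoechst intensity after 48 hr exposure to compound (23 nL pinned per well of 250 cells).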
# An asterisk follows results filed as active; i = inactive; ? = inconclusive; . = no result given; [ ] = another dose, or the depositor's remark. The call rests on the fitted dose curve; in most records, active means well fitted curve in the direction sought with a large enough effect; inconclusive means small, poorly fitted or top-dose-only effect, or another doubt; inactive means no such curve, though single readings can be large; an effect the other way counts as inactive or inconclusive. Potency means the concentration at half of the fitted maximal effect.
SMILES,KB-3-1 tox,KB-V1 MDR tox,MCF10A rerep,HT1080 IDH1KD tx,HT1080-NT tox,SW480 rerep
CC1(C)N=C(N)N=C(N)N1c1ccc(CCCCc2ccccc2)cc1,?,i,.,0.73µM*,?,.
CC(=O)NN1C(=O)c2ccccc2NC1c1ccc([N+](=O)[O-])o1 (centres undefined),?,i,15%,-14%,-18%,23µM*
CC1CCN(C(=O)CSc2nc3ccccc3s2)CC1,i,15µM*,?,7%,9%,5%
COc1ccc(NC(=O)C2CCC(CNS(=O)(=O)c3ccc(Br)s3)CC2)c(OC)c1 (centres undefined),i,?,.,.,.,.
NCCCN(Cc1ccc(Cl)c(Cl)c1)c1ccccn1,.,.,.,11µM*,13µM*,.
COc1ccc(C2Nc3ccccc3C(=O)N2c2ccccc2)cc1COc1ccccn1 (centres undefined),i,i,-1%,2%,0%,-7%
Cc1ccc(S(=O)(=O)c2c(C)nn(C(C)(C)C)c2OC(=O)c2ccc(Br)o2)cc1,?,?,?,?,?,-2%
Cc1ccc(S(=O)(=O)N2CCc3cc(C(=O)Nc4c(C)cccc4C(C)C)ccc32)cc1,i,i,.,.,.,.
CCCCNC(=O)C[C@@H]1C[C@@]2(C(=O)OC)CC(C)(C)CC=C2N(Cc2ccc3c(c2)OCO3)C1=O,i,?,.,-15%,-19%,.
Cc1cc(C)cc(OCc2ccc(C(=O)N3N=C(C(F)F)CC3(O)C(F)F)o2)c1 (centres undefined),i,?,23µM*,-10%,-9%,6%
CC(C)CCNC(=O)c1csc2c1CCCCC2,i,i,8%,0%,7%,-3%
Cn1c(=O)c2c(SCC(=O)N3CCc4ccccc43)nc(-c3cccc(F)c3)nc2n(C)c1=O,i,i,.,.,.,.
CC(=O)Nc1ccc(N/C(N)=N/c2nc(C)cc(C)n2)cc1,i,i,6%[9.22 µM],-19%,-10%,-11%
CC1(C)CC(=O)c2cc(C(=O)Nc3ccccc3)c(=O)[nH]c2C1,i,i,.,.,.,.
CCOC(=O)c1[nH]c2ccc(F)cc2c1NC(=O)CCN1CCOCC1,i,i,2%,11%,10%,-229%
CN(c1cccc(NC(=O)c2ccc(Cl)c(S(=O)(=O)Nc3ccccc3)c2)c1)S(C)(=O)=O,i,i,9%,?,?,8%
O=C(CCC1N=C2c3ccccc3N=C(SCc3ccccc3F)N2C1=O)NCc1ccccc1 (centres undefined),i,i,.,.,.,.
O=C(CN(Cc1ccccc1)S(=O)(=O)c1cccc(C(F)(F)F)c1)NC1CCCCC1,i,3.7µM*,3%,-7%,-9%,-367%
O=C(N/N=C/c1cccs1)c1c[nH]c2ccccc12,i,?,3%,24%,13%,-1%
Cn1nc(-c2ccccc2)c(CSc2ccccc2)c1Cl,i,i,13µM*,0%,-5%,?
O=[N+]([O-])c1ccc(NC(=S)NCc2ccc(F)cc2)cc1,?,?,16µM*,23µM*,?,?
S=c1[nH]cc(-c2ccccc2)n1-c1ccccc1Cl,i,13µM*,8%,-1%,7%,-3%
Cc1cc(OCCOc2cccc3cccnc23)cc(C)c1Cl,i,i,23µM*,?,?,11%
CC(=O)Oc1cccc(N2C(=O)C3C4C=CC(C4=C(C)C)C3C2=O)c1 (centres undefined),i,i,15%,-1%,-13%,-4%
COc1ccc(C2c3cc4c(cc3OC(N3CCOCC3)C2C)OCO4)c(OC)c1 (centres undefined),4.6µM*,?,2.9µM*,?,?,?
SMILES,KB-3-1 tox,KB-V1 MDR tox,MCF10A rerep,HT1080 IDH1KD tx,HT1080-NT tox,SW480 rerep
Cc1cc(C)nc(N/N=C/C2=C(N3CCOCC3)C(=C/c3ccccc3)/CC2)n1,?,2.3µM*,8.2µM*,-5%,-2%,16µM*
O=C(Nc1cccc(S(=O)(=O)NC2=NCCC2)c1)c1cc(-c2ccccn2)nc2ccccc12,i,i,1%,?,23µM*,5%
CN(Cc1ccc(Cl)c(Cl)c1)C(c1cc2ccccc2o1)c1nnnn1C(C)(C)C (centres undefined),?,15µM*,.,?,-18%,.
CCCN(c1ccc(C(C)C)cc1)S(=O)(=O)c1ccc2c(c1)CCN2C(=O)CC,i,i,.,.,.,.
Cc1ccc(-c2nc3cc(NC(=O)c4cc(Br)ccc4Cl)ccc3o2)cc1,i,i,.,.,.,.
CN1CCC(NC(=O)c2cc(-c3cccc(Br)c3)nc3ccccc23)CC1,?,i,9%,21µM*,21µM*,?
CCCN(CCC)CCNC(=O)c1sc2nc3n(c(=O)c2c1C)CCCCC3,i,i,.,.,.,.
COc1ccc(CC(=O)N2N=C(c3ccncc3)CC2(O)C(F)(F)F)cc1 (centres undefined),i,5.2µM*,?,9.2µM*,15µM*,18µM*
CCN1C(=O)c2cccc3c(S(=O)(=O)Nc4ccncc4)ccc1c23,i,i,1%,-2%,-2%,0%
Oc1ccc(/C(Cc2ccccn2)=N\Nc2ccccc2)c(O)c1,i,?,?,9.2µM*,?,?
Cc1cc(NC(=O)CCNS(=O)(=O)c2ccc3c(c2)CCCC(=O)N3)ccc1Br,i,i,.,.,.,.
CN(C)c1ccc(CC(=O)N2CCCC(c3cc(C(=O)Nc4ccc(C(C)(C)C)cc4)no3)C2)cc1 (centres undefined),i,i,.,10µM*,-17%,.
CC(C)(C)CC(C)(C)N=C1Nc2ccc(Cl)cc2N[C@]12C[C@H]1CCCC(=O)N3CC[C@@H](C2)[C@@H]13,?,21µM*,.,.,.,.
CSc1ncc(Cl)c(C(=O)Nc2ccc(S(=O)(=O)N3CCC(C)CC3)cc2)n1,?,i,.,.,.,.
O=C(/C=C\Nc1ccc2c(c1)OCO2)c1ccc2c(c1)OCO2,i,i,21µM*,?,?,3%
O=C(c1ccc(Cl)cc1)c1oc2ccccc2c1CS(=O)c1ccccc1 (centres undefined),i,5.2µM*,?,-9%,9%,17%
c1ccc2nc3c(cc2c1)CCCCCC3,i,i,-3%,0%,-2%,-4%[9.22 µM]
O=C(COC(=O)c1cccc(S(=O)(=O)N2CCCC2)c1)Nc1ccccc1C(F)(F)F,i,i,6%,7%,-1%,4.6µM*
O=C(CSc1nc2c([nH]c3ccccc32)c(=O)n1-c1ccccc1F)Nc1cccc(C(F)(F)F)c1,15µM*,?,.,.,.,.
CCOc1ccc(OCC(=O)Nc2nnc3n2CCS3)cc1,i,i,.,.,.,.
CSc1ccc(/C=N/Nc2nc(C)cc(=O)[nH]2)cc1,i,i,10%,1%,0%,-3%
CCOc1ccc(C(=O)C(CN2CCOCC2)c2ccccc2)cc1 (centres undefined),?,?,7.3µM*,9.2µM*,-9%,5.2µM*
